Shown are actives, neighbours in structure and some others; about 19% of the full set was active somewhere.
DT40 TDP1 CPT – qHTS for Inhibitors of human tyrosyl-DNA phosphodiesterase 1 (TDP1): qHTS in cells in presence of CPT | 12% of 420,000 active | chicken DT40 Tdp1-/-;hTDP1 cells + 20 nM CPT, ATP luminescence, 48 h | AID 686979, 2013 | Potency, µM (titrated, usually from 46.2 µM), without a hit: at the highest dose activity change, negative = growth inhibition, hits mostly inhibitors; further: potency means the concentration at half of the fitted maximal effect; nearly all actives have a fitted effect of over 55% in size
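Chicken DT40 Tdp1-/- cells stably complemented with human TDP1 were seeded at 400 cells/well in medium containing 20 nM camptothecin, exposed to pin-transferred compounds, and grown at 37 °C for at least 48 hr. Viability was read as ATP luminescence.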
IL-1B inflam inh – qHTS for Inhibitors of Inflammasome Signaling: IL-1-beta AlphaLISA Primary Screen; THP-1 LPS/ATP IL-1B secretion, AlphaLISA, 16 h; hits give low values; activity change, % at 57.5 µM; 4.7% of 360,000 active; AID 743279, 2014; in the data active means activity change below about -50%; inconclusive means mostly about -30% to -49%
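THP-1 cells pretreated 1 hr with compounds (up to 57.5 uM final), then stimulated with LPS (250 ng/mL final) plus ATP (1.25 mM final); secreted IL-1B measured by AlphaLISA after 16 hr, decreased signal indicating inhibition.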
HT1080 IDH1KD tx – qHTS for induction of synthetic lethality in tumor cells producing 2HG: qHTS for the HT-1080-IDH1KD cell line. HT-1080 IDH1 knockdown viability, ATP luminescence, 48 h. Potency, µM (highest dose often 46.1 µM), for inactives: at the top dose activity, negative = toxicity, hits mostly cytotoxic. 2% of 360,000 active. AID 686971, 2013;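 further: potency means the concentration at half of the fitted maximal effect; 0% = DMSO wells and -100% = cell-free medium wells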
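After a 2 h attachment period, IDH1KD HT-1080 cells took pin-transferred compound for 48 h at 37 °C; ATP-based luminescence after 10 min room-temperature reagent incubation reported viability.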
DT40 TDP1 no CPT – qHTS for Inhibitors of human tyrosyl-DNA phosphodiesterase 1 (TDP1): qHTS in cells in absence of CPT; DT40 Tdp1-/- hTDP1 cells, no CPT, ATP luminescence, 48 h; Potency, µM (titrated, usually from 46.2 µM), without a hit: at the highest dose activity change, negative = growth inhibition, usual class: inhibitors; 15% of 420,000 active; AID 686978, 2013; further: potency means the concentration at half of the fitted maximal effect; nearly all actives have a fitted effect of over 55% in size
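Luminescent ATP content (CellTiter-Glo) served as the growth readout. Knockout chicken DT40 cells expressing human TDP1 were exposed to compounds without camptothecin for a minimum 48 hr at 37 °C.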
HT1080-NT tox – qHTS for induction of synthetic lethality in tumor cells producing 2HG: qHTS for the HT-1080-NT fibrosarcoma cell line. Potency, µM (doses to about 46.1 µM), without a hit: at the top dose activity, negative = less viability, usual class: cytotoxic. HT-1080-NT fibrosarcoma viability, CellTiter-Glo ATP luminescence, 48 h. 1.6% of 360,000 active. AID 686970, 2013;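 further: NT is the 2HG producing partner of a matched IDH1 knockdown line; potency means the concentration at half of the fitted maximal effect; 0% = DMSO-treated cells and -100% = media-only wells without cells; nearly all actives have a fitted effect of over 55% in size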
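Viability of the 2HG-overproducing fibrosarcoma line after 48 hours of compound exposure at 37 degrees C was determined by luminescence with CellTiter-Glo, and concentration-effect curves were then fitted and categorized.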
The depositor's hits bear a star; u = inconclusive; x = no result given; ! = a repeat was not active. Unless noted, the call rests on the fitted dose curve; in most records, active means well fitted curve in the direction sought with a large enough effect; inconclusive means small, poorly fitted or top-dose-only effect, or another doubt; inactive means no such curve, though single readings can be large; an effect the other way counts as inactive or inconclusive. Unless noted, on the % scale 0 is the no-effect control and ±100 the full control effect.

SMILES	DT40 TDP1 CPT	IL-1B inflam inh	HT1080 IDH1KD tx	DT40 TDP1 no CPT	HT1080-NT tox
CCOC(=O)C(=NO)C1=CSC2=NNC(C)(C)N12	u	-1	-17%	21µM*	-8%
CN(Cc1ccc(F)cc1)C(=O)CNC(=O)C1CCCCC1	-7%	26	15%	16%	10%
COCCn1c(SCc2nc(N)nc(Nc3ccccc3C)n2)nc2ccccc2c1=O	u	-9	4%	u	-18%
Cc1ccc(-c2nc3cc(NC(=O)c4cc5ccccc5o4)ccc3o2)cc1Cl	-2%	x	x	u	x
CCCN1CCN(C(=O)CCc2nnc3ccc(N4CCN(c5cccc(OC)c5)CC4)nn23)CC1	u	-13	-4%	-23%	-11%
CCOC(=O)c1ccc(CN2CCCC(C)(C(=O)NCCOC)C2)cc1 (stereo unspecified)	u	22	0%	u	22%
CN(C(=O)CSc1cn(CC(=O)N2CCCCCC2)c2ccccc12)c1ccccc1	u	x	x	18µM*	x
COc1ccccc1-c1cncnc1NCCN1CCOCC1	7.3µM*	x	x	5.2µM*	x
CCn1c(=O)c(C(=O)NNC(=O)c2ccccc2Cl)c(O)c2ccccc21	u	99	-22%	u	u
COc1ccc(Cc2nc3ccc(C(=O)N(C)Cc4nccs4)cc3o2)cc1OC	10µM*	36	-19%	u	-10%
COc1ccccc1-c1nnc(SCC(=O)NC2CCS(=O)(=O)C2)n1N (stereo unspecified)	3%	29	8%	5%	8%
CCN(CC(=O)Nc1ccc(NC(C)=O)cc1)C(=O)c1n[nH]c(=O)c2ccccc12	2%	-6	11%	-2%	6%
Cc1cc(-c2cc(-c3ccccc3)on2)nc(NC2CCCC2)n1	u	0	1%	u	-5%
CN(C)CCNC(=O)c1sc2cccc(F)c2c1Cl	21%	-13	-22%	-23%	-5%
Cc1cccc(NC(=O)c2ccc3c(c2)CCN3S(C)(=O)=O)c1	-19%	-64*	5%	-1%	-4%
Cc1ccc(-c2csc(=Nc3ccccc3)n2CCCO)cc1	16µM*	x	x	10µM*	x
CCOC(=O)C1=C(C)N=C2SC(C(=O)OC)=CC(=O)N2C1c1ccc(F)cc1 (stereo unspecified)	u	-61*	-18%	u	0%
COc1cc(/C=C2\SC(=S)N(Nc3ncc(C(F)(F)F)cc3Cl)C2=O)ccc1O	21µM*	u	-11%	u	5%
CC1(c2nc3ccccc3[nH]2)CCC(=O)N1Cc1ccc(F)cc1 (stereo unspecified)	-1%	17	17%	18%	13%
CC1(c2ccccc2Cl)NC(=O)N(CC(=O)N2CCN(S(=O)(=O)c3ccccc3)CC2)C1=O (stereo unspecified)	0%	-2	4%	-8%	1%
CC(C)C(NC(=O)c1ccccc1)C(=O)OCC(=O)N1CCCC1 (stereo unspecified)	0%	15	5%	9%	4%
Cc1ccc(SCc2nc(N)nc(Nc3ccccc3C)n2)cc1C	u	17	-14%	u	-10%
C[C@H](CO)N1C[C@H](C)[C@@H](CN(C)S(=O)(=O)c2ccc(F)cc2)Oc2ccc(NC(=O)NC3CCCCC3)cc2C1=O	-5%	-24	-3%	-22%	4%
CC(=NNC(=O)CCC(=O)Nc1ccccc1Cl)c1ccco1	7%	-2	5%	-3%	10%
O=C(/C=C/c1ccccn1)c1ccc(Br)cc1O	21µM*	-22	8%	18µM*	4%
SMILES	DT40 TDP1 CPT	IL-1B inflam inh	HT1080 IDH1KD tx	DT40 TDP1 no CPT	HT1080-NT tox
Clc1ccc(Cn2c(CN3CCCC3)nc3ccccc32)cc1	u	x	x	7.2µM*	x
CCNC(=S)NNC(=O)c1ccccn1	21µM*	82	-25%	u	1%
COc1ccc(CCNC(=O)C(=O)NCC(c2ccco2)S(=O)(=O)c2ccccc2)cc1 (stereo unspecified)	-14%	x	x	-13%	x
CCOc1ccc(N2C(N)=NC(N)=NC2(C)C)cc1	u	13	10µM*	6.5µM*	u
O=C(NCCc1ccc2c(c1)OCCO2)c1cc(S(=O)(=O)N2CCCC2)ccc1Cl	18µM*	11	-1%	u	10%
CCOC(=O)c1[nH]cnc1C(=O)Nc1ccccc1OC	-13%	9	1%	-14%	u
Cc1[nH]c2c(C)cccc2c(=O)c1CN1CCCCCC1	-11%	-9	4%	-13%	15%
CCn1c(=O)cc(SCC(=O)NCc2ccc(C)o2)c2ccccc21	15µM*	38	u	13µM*	-29%
Cc1ccc2[nH]c3c(=O)n(CC(=O)NCCCN4CCN(c5ccc(F)cc5)CC4)ncc3c2c1	u	u	5%	16µM*!	6%
Cc1cc(C)c(NC(=O)COC(=O)/C=C/c2cccs2)c(C)c1	-18%	11	8%	1%	11%
O=C(Nc1cccc(C2=NCCN2)c1)Nc1cccc(C2=NCCN2)c1	9.2µM*	u	-21%	7.3µM*	-3%
COc1ccc(-c2nc(CSCC(=O)N3CCc4ccccc4C3)c(C)o2)cc1OC	u	u	-10%	21µM*	-12%
COC(=O)C(CCSC)NC(=O)Cn1ncc2c(=O)oc3ccccc3c21 (stereo unspecified)	u	-55*	4%	-15%	-6%
COc1cc(C(C)=O)ccc1OCC(=O)N1CCc2ccccc2C1	7%	-13	14%	-11%	20%
Cc1cc(=O)oc2ccc(OCc3ccccc3)cc12	u	29	-7%	u	-15%
CC(C)c1ccc(NC(=O)CSc2ncc3c(n2)-c2ccccc2N(C)S3(=O)=O)cc1	u	x	x	-20%	x
O=C(Nc1ccc(Br)cn1)c1ccc2nccnc2c1	13µM*	24	-4%	18µM*	-1%
CCN1C(=O)[C@H]2[C@@H](c3ccc(-c4ccc5c(c4)OCO5)c(OC)c3)N[C@@](Cc3ccccc3)(C(=O)OC)[C@H]2C1=O	u	-24	-10%	u	-10%
Cc1ccc(C)c(N2CCN(C(=O)c3c4c(nc5ccccc35)C(=O)N(C3CCCCC3)C4)CC2)c1	16µM*	x	x	18µM*	x
CN(C)CCCOc1ccc(Cl)cc1Br	-24%	-11	-16%	-19%	-15%
